Activity calls are given as the source filed them.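 Rule for the calls: active = inhibition above about 23% in any of six single-dose repeats (limit read from the data); inactive = the rest.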

The test deals with Intestinal-type alkaline phosphatase (Homo sapiens) (UniProt P09923). In words: suppression of intestinal alkaline phosphatase activity – biochemical, luminescence, single concentration, uHTS hits, confirmation (AID 434927).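 Note: plate controls were DMSO wells with enzyme for no effect and wells lacking enzyme for full effect.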 The settings on record: purified human IAP, CDP-Star luminescence, 30 min; at 8.3 µM; hits give high values.
Sequence of Intestinal-type alkaline phosphatase (Homo sapiens) (P09923 whole entry, looked up): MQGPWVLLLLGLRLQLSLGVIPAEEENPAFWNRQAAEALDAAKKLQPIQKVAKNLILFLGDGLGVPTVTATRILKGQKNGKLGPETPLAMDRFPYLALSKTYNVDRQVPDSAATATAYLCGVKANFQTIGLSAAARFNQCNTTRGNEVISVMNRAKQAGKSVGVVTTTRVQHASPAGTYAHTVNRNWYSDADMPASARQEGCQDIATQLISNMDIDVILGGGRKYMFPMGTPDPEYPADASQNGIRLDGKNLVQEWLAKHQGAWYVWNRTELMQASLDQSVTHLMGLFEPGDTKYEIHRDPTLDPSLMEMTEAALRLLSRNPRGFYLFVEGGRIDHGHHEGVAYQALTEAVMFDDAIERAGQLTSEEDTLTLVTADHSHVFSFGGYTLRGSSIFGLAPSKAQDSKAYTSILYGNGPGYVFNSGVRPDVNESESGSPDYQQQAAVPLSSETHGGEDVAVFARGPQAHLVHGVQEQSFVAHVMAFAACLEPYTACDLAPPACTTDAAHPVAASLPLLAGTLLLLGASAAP
Turning to `CC(C)(C)OC(=O)N1CCC(NC(=O)c2[nH]cnc2C(=O)Nc2ccon2)CC1`, the inhibition was 37% (active).
Take `CC(C)C(=O)NC(=S)Nc1ccccc1C(=O)Nc1ccccc1`: the inhibition was -108% (inactive).
Then `CC(NS(=O)(=O)c1ccc(Br)cc1)C(=O)Nc1nc2ccccc2[nH]1` (stereo not drawn), with 66.7% (active); and `O=C(Cc1coc2ccc3ccccc3c12)NCc1ccccc1`, with 59.4% (active); and `O=C(Nc1ccon1)c1nc[nH]c1C(=O)NCc1ccccc1`, with 88.5% (active).
As for `CCOC(=O)c1cnc(SCC(=O)c2ccccc2)nc1N`, the inhibition is -436% (inactive).
Consider `CC(=O)Nc1cccc(-c2csc(Nc3ccccn3)n2)c1`, for which the inhibition was -94.1% (inactive).
To `Cc1ccsc1C(=O)NNC(=S)NC1CCCCC1` belongs 49.4% (active); to `CC[n+]1c(/C=C/c2c[nH]c3ccccc23)ccc2cc(C)ccc21`, -85.7% (inactive); to `COc1cccc(/C=N/Nc2nc(-c3cccnc3)nc3ccccc23)c1`, -0.0482% (inactive).
Consider `Cc1ccc(NC(=O)NNC(=O)c2cc3ccccc3cc2O)cc1`, for which the inhibition is -69.5% (inactive).
Turning to `COc1ccc(OC)c(NC(=O)c2cc(-c3cc(C)ccc3O)n[nH]2)c1`, the inhibition was -41.7% (inactive).
Regarding `COc1ccc(C=C2C(=O)c3ccccc3C2=O)cc1O`, the inhibition is 56.2% (active).
Then `O=C(N/N=C/c1c(O)ccc2ccccc12)c1[nH]ncc1Br`, with 42.8% (active).
Then `O=C(COc1ccc(Br)cc1)NCCCn1ccnc1`, with 50.5% (active).
Then `N#Cc1c(-c2ccccc2)nc(N2CCOCC2)[nH]c1=O`, with 27.5% (active); and `CCOc1ccc(CC(=O)NNC(=S)NCCc2ccccc2)cc1`, with 77.5% (active); and `CCCCOc1cccc(C2/C(=C(\O)c3ccc4c(c3)OCCO4)C(=O)C(=O)N2CCN2CCOCC2)c1` (stereo not drawn), with -90.6% (inactive).
Regarding `CCn1c2ccccc2c2cc(NC(=O)c3coc(=O)c(Br)c3)ccc21`, the inhibition is 39.2% (active).
To `O=C(CSc1nc(-c2cccs2)cc(C(F)(F)F)n1)NCc1ccccc1` belongs 36.7% (active).
Take `COc1ccccc1CN1CCC(n2nccc2NC(=O)CCCc2ccccc2)CC1`: the inhibition is -112% (inactive).
To `O=C(NC1CCCCCC1)c1ccc(-n2cnnc2)cc1` belongs -58.8% (inactive); to `O=C(NNC(=S)NCc1ccco1)c1ccccc1Br`, 41.4% (active); to `O=C(N/N=C/c1cccc([N+](=O)[O-])c1)c1nc2ccccc2c(=O)[nH]1`, 33.3% (active).
For the compound `N#C/C(=C\c1ccc(O)c(O)c1)C(=O)c1ccc(O)c(O)c1`, the inhibition was 74.3% (active).
`Cc1ccc(-n2ncc3c(NNC(=O)c4ccco4)ncnc32)cc1C`: the inhibition is 41.4% (active).
`CCC(NC(=S)NC1CCCCC1)c1ccc(C(C)C)cc1` (stereo not drawn): the inhibition is -24.1% (inactive).
Then `O=C(NNc1ncnc2c1cnn2-c1ccc(F)cc1)c1ccco1`, with -47.2% (inactive); and `Cc1cc(C)n(C(=O)C23CC4CC(CC(C4)C2)C3)n1`, with -126% (inactive); and `COc1cccc(/C=N/Nc2nn3cnnc3c3ccccc23)c1O`, with 40.4% (active).
Take `COc1ccccc1C1CN(c2ccccc2)N=C1c1cccs1` (stereo not drawn): the inhibition is -128% (inactive).
Then `NC(CO)C(=O)NNCc1ccc(O)c(O)c1O` (stereo not drawn), with -60.9% (inactive); and `Cc1cc(Br)ccc1SCC(=O)OC/C(O)=C(\C#N)c1nc2ccccc2[nH]1`, with -67.4% (inactive).
